Measured values reported in PubChem BioAssay (NCATS).
Inconclusive results are not listed. Activity calls are given as the source filed them. Unless noted, calls come from the whole dose curve; as a rule, active = well fitted curve in the direction sought with a large enough effect; inconclusive = small, poorly fitted or top-dose-only effect, or another doubt; inactive = no such curve, though single readings can be large; an effect the other way counts as inactive or inconclusive.

Assays:
[1] = AP1 Signaling Pathway (AID 357; active = well fitted curve in either direction with a large enough effect, not every such curve was filed as active;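 note: ME-180 reporter cells stimulated with EGF at its EC50 level; % is set by controls: 0 for no effect and ±100 for the full control effect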)
In short: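 Beta-lactamase reporter under AP-1 response element, ME-180 background. Stimulus: EC50 EGF. Compound exposure 5 h, 37 °C. Detection: CCF4, 2.5 h RT, 460/530 nm. Values: AC50 from titration.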

[2] = biological target: Cytochrome P450 1A2 (Homo sapiens) (UniProt P05177); assay: p450-cyp1a2 (AID 410; calls by dose curve; note: potency is the fitted concentration of half-maximal effect;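 for activity change, negative = inhibition: -100% = full effect of reference inhibitor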)
Sequence of Cytochrome P450 1A2 (Homo sapiens) (P05177 whole entry, looked up): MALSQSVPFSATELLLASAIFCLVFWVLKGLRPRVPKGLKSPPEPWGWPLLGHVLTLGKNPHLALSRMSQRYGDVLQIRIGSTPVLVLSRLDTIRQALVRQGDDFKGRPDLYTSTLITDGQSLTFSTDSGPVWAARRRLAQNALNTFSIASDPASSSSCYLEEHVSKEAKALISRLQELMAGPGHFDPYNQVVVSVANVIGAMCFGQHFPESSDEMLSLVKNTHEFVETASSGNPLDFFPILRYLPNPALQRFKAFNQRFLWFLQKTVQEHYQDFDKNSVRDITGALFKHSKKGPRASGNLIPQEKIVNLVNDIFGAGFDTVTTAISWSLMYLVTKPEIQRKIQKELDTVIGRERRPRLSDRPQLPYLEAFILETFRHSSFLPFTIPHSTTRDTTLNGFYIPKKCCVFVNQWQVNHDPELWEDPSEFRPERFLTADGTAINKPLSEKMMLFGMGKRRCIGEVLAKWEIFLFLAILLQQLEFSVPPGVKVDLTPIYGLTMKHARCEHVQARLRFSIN
In short: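 Inhibition was calculated relative to 57 uM furafylline (full inhibition). The reaction used human CYP1A2 at 20nM with Luciferin-ME at its Km, 100uM, driven by an NADPH-regenerating system for 60 min at room temperature.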

[3] = NFAT Signaling Pathway (AID 444; active = well fitted curve in either direction with a large enough effect, not every such curve was filed as active;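 note: carbachol stimulus at about its EC50 of 1 µM final; % is set by controls: 0 for no effect and ±100 for the full control effect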); conditions: Jurkat NFAT-bla M1, carbachol, beta-lactamase ratio, 5 h; at 17.2 µM (top of the series) unless noted
In short: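 Read-out: CCF4 FRET ratio (460 nm/530 nm) after 1 h RT dye loading, used for %activity and AC50 from titration series. Cells: Jurkat NFAT-β-lactamase/M1 line, treated with compound plus 1 uM carbachol for 5 h, 37 °C.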

[4] = Stat Signaling Pathway (AID 446; active = well fitted curve in either direction with a large enough effect, not every such curve was filed as active;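 note: ME-180 cervical cancer cells given 40 pM IL-6 alongside compound; SIE-controlled beta-lactamase reporter measured as 460/530 nm FRET emission ratio; % is set by controls: 0 for no effect and ±100 for the full control effect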)
In short: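 ME-180 cells carrying a SIE-driven beta-lactamase reporter are stimulated with 40 pM IL-6 for 5 h at 37C in the presence of compound. The 460/530 nm FRET substrate ratio is read after 2.5 h at RT. Data are normalised to 300 pM IL-6 and to 125 nM JAK inhibitor controls.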

[5] = biological target: Glucocorticoid receptor (Homo sapiens) (UniProt P04150); assay: GR-GFP Redistribution (AID 450;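 active = compounds whose dose series gives a full or clear partial fitted curve of increased nuclear translocation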; note: potency is the fitted concentration of half-maximal effect); conditions: U2OS GR-GFP nuclear translocation, laser cytometry, 2 h
Sequence of Glucocorticoid receptor (Homo sapiens) (P04150 whole entry, looked up, the tested form may be a part): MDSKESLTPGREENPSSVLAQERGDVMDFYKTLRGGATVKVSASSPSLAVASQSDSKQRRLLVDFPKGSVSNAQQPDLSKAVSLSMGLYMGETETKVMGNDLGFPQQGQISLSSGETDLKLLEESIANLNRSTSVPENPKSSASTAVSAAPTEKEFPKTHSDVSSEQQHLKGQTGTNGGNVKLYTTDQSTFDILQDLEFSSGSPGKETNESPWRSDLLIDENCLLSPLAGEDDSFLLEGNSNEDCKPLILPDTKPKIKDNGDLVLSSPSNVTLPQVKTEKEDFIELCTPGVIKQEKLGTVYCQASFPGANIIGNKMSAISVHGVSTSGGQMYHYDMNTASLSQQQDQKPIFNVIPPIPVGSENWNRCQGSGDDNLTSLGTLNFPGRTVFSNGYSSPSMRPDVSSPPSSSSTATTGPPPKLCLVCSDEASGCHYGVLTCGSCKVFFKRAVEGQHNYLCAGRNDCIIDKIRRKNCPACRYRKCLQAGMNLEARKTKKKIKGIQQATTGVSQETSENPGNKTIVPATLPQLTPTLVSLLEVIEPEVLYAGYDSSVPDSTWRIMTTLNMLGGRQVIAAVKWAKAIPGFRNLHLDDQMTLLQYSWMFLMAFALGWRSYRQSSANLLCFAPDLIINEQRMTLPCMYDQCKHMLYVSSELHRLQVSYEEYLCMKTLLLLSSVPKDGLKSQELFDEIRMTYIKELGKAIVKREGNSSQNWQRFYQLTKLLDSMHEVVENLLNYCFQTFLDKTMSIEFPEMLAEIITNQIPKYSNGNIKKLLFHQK

[6] = biological target: Mitogen-activated protein kinase 10 (Mus musculus) (UniProt Q61831); assay: JNK3 AlphaScreen Assay (AID 530; active = well fitted curve in either direction with a large enough effect, not every such curve was filed as active;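 note: kinase came from lysate of stimulated human HepG2 cells; signal reports phosphorylation of biotinylated GST-cJun 1-79 at Ser73 with 10 µM ATP; % is set by controls: 0 for no effect and ±100 for the full control effect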)
In short: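 Room-temperature AlphaScreen kinase assay; pre-activated HepG2 lysate as JNK3 source, biotin-GST-cJun(1-79) substrate, 10 uM ATP, compound 15 min preincubation.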

[7] = biological target: 3',5'-cyclic-AMP phosphodiesterase 4B (Homo sapiens) (UniProt Q07343); assay: qHTS Assay for Inhibitors of PDE-IV (AID 607; active = well fitted activation curve with a large enough effect in the main read-out, with a control signal flat, not every such curve was filed as active; note: % of control where 0% means no effect)
Sequence of 3',5'-cyclic-AMP phosphodiesterase 4B (Homo sapiens) (Q07343 whole entry, looked up): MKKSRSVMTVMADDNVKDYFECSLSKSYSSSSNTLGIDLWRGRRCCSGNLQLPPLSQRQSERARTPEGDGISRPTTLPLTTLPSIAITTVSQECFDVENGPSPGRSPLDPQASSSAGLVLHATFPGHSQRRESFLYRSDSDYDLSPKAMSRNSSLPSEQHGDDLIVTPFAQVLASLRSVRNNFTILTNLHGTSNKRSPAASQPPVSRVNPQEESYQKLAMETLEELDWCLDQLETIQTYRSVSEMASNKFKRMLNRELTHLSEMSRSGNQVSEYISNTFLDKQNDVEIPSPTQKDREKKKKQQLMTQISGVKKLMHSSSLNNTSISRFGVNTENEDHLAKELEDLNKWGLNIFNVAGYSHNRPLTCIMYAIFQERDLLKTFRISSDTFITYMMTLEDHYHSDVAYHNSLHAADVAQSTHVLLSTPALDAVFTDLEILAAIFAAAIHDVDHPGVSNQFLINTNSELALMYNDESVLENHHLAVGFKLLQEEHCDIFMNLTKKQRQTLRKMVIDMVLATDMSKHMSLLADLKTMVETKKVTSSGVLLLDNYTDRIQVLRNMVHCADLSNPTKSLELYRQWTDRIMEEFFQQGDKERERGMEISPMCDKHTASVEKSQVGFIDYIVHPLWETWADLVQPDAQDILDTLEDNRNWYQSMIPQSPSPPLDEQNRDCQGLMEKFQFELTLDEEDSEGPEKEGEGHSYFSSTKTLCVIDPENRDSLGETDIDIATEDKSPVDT
In short: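 HEK293 ACTOne cells with CNG channel (1000/well), endogenous PDE4; membrane potential dye, compounds up to 22.9 uM final. Fluorescence Ex 535/Em 590; RO 20-1724 (100 uM final) as reference.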

[8] = qHTS Assay for Lipid Storage Modulators (AID 1519; calls by dose curve); conditions: Drosophila S3 cells, BODIPY lipid droplet/cell ratio, laser cytometry, cells loaded with oleic acid
In short: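 Cells seeded at 5,000 per well were treated with compounds over a concentration series and loaded with oleic acid (400 uM, as added). Lipid droplet fluorescence (488 nm excitation, 500-530 nm channel) was read by laser-scanning cytometry and normalized to 20 uM Triacsin C.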

[9] = biological target: Ubiquitin carboxyl-terminal hydrolase 1 (Homo sapiens) (UniProt O94782); assay: Inhibitors of USP1/UAF1: Pilot qHTS (AID 504865);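 note: rhodamine fluorescence freed from ubiquitin-rhodamine substrate followed over time; top concentration of the series differs between compounds; % is set by controls: 0 for no effect and ±100 for the full control effect; nearly all actives have a fitted effect of over 35% in size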
Sequence of Ubiquitin carboxyl-terminal hydrolase 1 (Homo sapiens) (O94782 whole entry, looked up): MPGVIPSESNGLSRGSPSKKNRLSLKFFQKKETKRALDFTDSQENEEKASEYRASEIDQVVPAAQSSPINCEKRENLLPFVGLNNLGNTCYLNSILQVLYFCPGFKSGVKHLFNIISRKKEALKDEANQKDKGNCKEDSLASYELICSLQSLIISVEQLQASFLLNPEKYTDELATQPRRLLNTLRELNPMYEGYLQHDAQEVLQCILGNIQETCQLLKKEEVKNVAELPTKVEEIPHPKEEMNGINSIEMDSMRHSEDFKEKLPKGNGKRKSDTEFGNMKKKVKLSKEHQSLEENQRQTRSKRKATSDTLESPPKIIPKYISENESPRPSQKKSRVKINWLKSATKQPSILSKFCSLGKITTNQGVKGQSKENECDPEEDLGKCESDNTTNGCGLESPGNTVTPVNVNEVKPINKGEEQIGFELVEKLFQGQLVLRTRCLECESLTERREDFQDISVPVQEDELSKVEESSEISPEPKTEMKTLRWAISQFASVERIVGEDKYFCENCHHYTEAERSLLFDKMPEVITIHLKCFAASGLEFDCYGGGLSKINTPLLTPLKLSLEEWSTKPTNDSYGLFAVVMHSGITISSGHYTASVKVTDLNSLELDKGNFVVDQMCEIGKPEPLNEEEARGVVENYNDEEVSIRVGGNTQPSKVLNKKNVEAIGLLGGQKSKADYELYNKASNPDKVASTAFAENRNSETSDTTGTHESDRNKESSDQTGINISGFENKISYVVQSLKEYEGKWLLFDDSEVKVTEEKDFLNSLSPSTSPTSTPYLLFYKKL
In short: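 1nM USP1/UAF1 + cpd, 15 min RT; start w/ Ub-Rho 150nM final; kinetic FL 480/540 nm, 6 reads q60 s. Buffer 50mM HEPES pH 7.8, 0.5mM EDTA, 1mM TCEP, 0.01% Tween-20, 0.1 mg/ml BSA.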

[10] = biological target: Glucocorticoid receptor (Homo sapiens) (UniProt P04150); assay: GR-EFC Redistribution (AID 451; calls by dose curve; note: potency is the fitted concentration of half-maximal effect); conditions: CHO-K1 GR-EFC translocation, beta-gal luminescence, 2 h
In short: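 Translocation of GR-ED fusion to nuclear EA restores b-gal, read by luminescence after 1 h room-temperature detection. Engineered CHO-K1 biosensor cells, 1,000/well, exposed 2 h at 37 C to titrations up to 46 uM final.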

[11] = biological target: ATP-dependent 6-phosphofructokinase (Trypanosoma brucei brucei) (UniProt O15648); assay: qHTS Assay to Find Inhibitors of T. brucei phosphofructokinase: hit validation (AID 492961)
Sequence of ATP-dependent 6-phosphofructokinase (Trypanosoma brucei brucei) (O15648 whole entry, looked up): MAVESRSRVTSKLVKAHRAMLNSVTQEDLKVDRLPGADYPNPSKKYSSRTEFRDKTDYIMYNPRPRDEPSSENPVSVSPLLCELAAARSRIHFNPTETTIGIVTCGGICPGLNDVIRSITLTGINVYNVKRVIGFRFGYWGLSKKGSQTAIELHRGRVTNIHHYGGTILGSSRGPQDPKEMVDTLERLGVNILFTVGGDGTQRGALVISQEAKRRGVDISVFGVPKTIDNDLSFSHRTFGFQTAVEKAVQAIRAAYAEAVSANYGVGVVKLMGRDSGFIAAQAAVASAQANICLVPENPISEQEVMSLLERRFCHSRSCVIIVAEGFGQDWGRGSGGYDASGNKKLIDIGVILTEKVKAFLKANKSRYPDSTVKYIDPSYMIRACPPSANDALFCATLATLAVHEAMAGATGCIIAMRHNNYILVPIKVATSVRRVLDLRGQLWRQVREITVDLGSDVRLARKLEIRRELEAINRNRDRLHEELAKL
In short: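 In this biochemical qHTS validation, titrated compounds were tested against 1.25 nM PFK with 0.1 mM ATP and 0.5 mM F6P. Percent activity came from controls lacking or containing enzyme.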

[12] = biological target: Luciferin 4-monooxygenase (Photinus pyralis) (UniProt P08659); assay: Biochemical firefly luciferase enzyme assay for NPC (AID 624030);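 note: purified P. pyralis luciferase at 10 nM with luciferin and ATP substrate; 0% = DMSO and -100% = full luciferase inhibition by PTC124 control; nearly all actives have a fitted effect of over 70% in size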
Sequence of Luciferin 4-monooxygenase (Photinus pyralis) (P08659 whole entry, looked up): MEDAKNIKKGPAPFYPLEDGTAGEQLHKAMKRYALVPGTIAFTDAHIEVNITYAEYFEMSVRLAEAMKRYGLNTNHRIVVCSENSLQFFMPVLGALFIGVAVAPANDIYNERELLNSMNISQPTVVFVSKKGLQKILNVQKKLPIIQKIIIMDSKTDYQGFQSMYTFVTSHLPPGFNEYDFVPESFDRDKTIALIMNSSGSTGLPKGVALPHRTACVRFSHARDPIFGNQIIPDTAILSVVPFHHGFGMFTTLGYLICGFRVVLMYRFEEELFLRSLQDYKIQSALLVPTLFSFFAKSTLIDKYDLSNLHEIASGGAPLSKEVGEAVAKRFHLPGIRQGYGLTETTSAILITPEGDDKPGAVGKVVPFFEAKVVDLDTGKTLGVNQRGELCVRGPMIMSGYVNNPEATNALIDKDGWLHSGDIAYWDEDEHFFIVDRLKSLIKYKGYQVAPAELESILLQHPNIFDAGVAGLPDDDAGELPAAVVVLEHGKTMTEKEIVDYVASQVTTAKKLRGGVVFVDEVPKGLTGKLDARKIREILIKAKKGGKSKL
In short: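 Direct inhibition of firefly luciferase enzyme (10 nM final, 50 mM Tris Acetate) assessed by luminescence within 5 minutes. Percent activity scaled between DMSO and PTC124 positive control, with concentration-effect curves classified by fit quality and response.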

[13] = S16 Schwann cell viability assay (CellTiter-Glo assay) (AID 624031);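 note: cellular ATP luminescence as a viability measure; plate controls were DMSO-treated cells for no effect and cell-free wells for full effect; nearly all actives have a fitted effect of over 70% in size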
In short: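 Untransfected S16 rat Schwann cells; compound 24 h, 37 °C/5% CO2; CellTiter-Glo ATP luminescence. % activity vs no-cell wells and DMSO controls (0%); concentration-effect curves classed by r2, response magnitude, activity.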

[14] = qHTS profiling for inhibitors of Plasmodium falciparum proliferation (AID 504749);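 note: 0% = DMSO vehicle and full inhibition = artemisinin control; nearly all actives have a fitted effect of over 60% in size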; conditions: P. falciparum in erythrocytes, SYBR Green DNA, 72 h, at 12.8 µM (top of the series)
In short: (§1)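 Three-day growth assay of blood-stage parasites in erythrocytes (0.3% parasitemia, 2.5% hematocrit) at 37 C, 5% CO2, quantified by SYBR Green DNA staining after overnight detergent lysis.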

C2A = assay: as above; conditions: P. falciparum in erythrocytes, SYBR Green DNA, 72 h; series mostly up to 12.8 µM
In short: as §1

CP191 = assay: as above; conditions: P. falciparum in erythrocytes, SYBR Green DNA, 72 h; series mostly up to 12.8 µM
In short: as §1

CP250 = assay: as above; conditions: P. falciparum in erythrocytes, SYBR Green DNA, 72 h; series mostly up to 12.8 µM
In short: as §1

FAB9 = assay: as above; conditions: P. falciparum in erythrocytes, SYBR Green DNA, 72 h; series mostly up to 12.8 µM
In short: as §1

JCK = assay: as above; conditions: P. falciparum in erythrocytes, SYBR Green DNA, 72 h; series mostly up to 12.8 µM
In short: as §1

SC27B = assay: as above; conditions: P. falciparum in erythrocytes, SYBR Green DNA, 72 h; series mostly up to 12.8 µM
In short: as §1

[15] = measured here: cell count channel max response
[16] = measured here: lipid channel max response

COc1cc2c(cc1OC)-c1cc3ccc(OC)c(OC)c3c[n+]1CC2
inactive: outcome [1] | Potency [2] | activity change, negative = inhibition [3] -18.1% | outcome [4] | Potency [5] > 20.6 µM | Potency [6] | outcome [7] | activity change, negative = inhibition ([8]; at 25.7 µM (top of the series)) 1.8% | Potency [9]
-7.96%: max response [8, 16]
-8.72%: max response [8, 15]

CCC(=O)O[C@@H]1[C@H](C)O[C@H](O[C@H]2[C@@H](N(C)C)[C@H](O)[C@@H](O[C@@H]3[C@@H](CC=O)C[C@@H](C)[C@@H](O)/C=C\C=C/C[C@@H](C)OC(=O)C[C@@H](OC(=O)CC)[C@H]3OC)O[C@H]2C)C[C@]1(C)O
-5.96%: max response [8, 15]
inactive: outcome [1] | Potency [2] | activity change, negative = inhibition [3] 3.96% | outcome [4] | Potency [10] > 20.6 µM | Potency [6] | outcome [7] | activity change, negative = inhibition ([8]; at 25.7 µM (top of the series)) -0.346% | outcome [11] | Potency [12] | outcome [13] | activity, negative = inhibition ([14]; parasite line A) -18.8% | activity, negative = inhibition ([14]; parasite line B) -28.9% | Potency (C2A) | Potency (CP191) | Potency (CP250) | Potency (FAB9) | Potency (JCK) | Potency (SC27B)
-6.47%: max response [8, 16]

CO[C@H]1[C@@H](OC(N)=O)[C@H](O)[C@@H](Oc2ccc3c(O)c(NC(=O)c4ccc(O)c(CC=C(C)C)c4)c(=O)oc3c2C)OC1(C)C
inactive: outcome [1] | Potency [2] | activity change, negative = inhibition [3] -13.7% | outcome [4] | Potency [5] > 20.6 µM | Potency [6] | outcome [7] | activity change, negative = inhibition ([8]; at 25.7 µM (top of the series)) -1.82% | outcome [11] | Potency [9] | Potency [12] | outcome [13] | activity, negative = inhibition ([14]; parasite line A) 4.79% | activity, negative = inhibition ([14]; parasite line B) -4.42% | Potency (C2A) | Potency (CP191) | Potency (CP250) | Potency (FAB9) | Potency (JCK) | Potency (SC27B)
-8.17%: max response [8, 16]
-8.07%: max response [8, 15]

C[C@H]1CC[C@]2(OC1)O[C@@H]1C[C@@H]3[C@@H]4CC[C@H]5C[C@@H](O)CC[C@]5(C)[C@@H]4CC(=O)[C@@]3(C)[C@H]1[C@@H]2C
-7.26%: max response [8, 16]
-5.08%: max response [8, 15]
inactive: outcome [1] | Potency [2] | activity change, negative = inhibition [3] 0.559% | outcome [4] | Potency [6] | outcome [7] | activity change, negative = inhibition ([8]; at 25.7 µM (top of the series)) -1.95% | outcome [11] | Potency [9] | Potency [12] | outcome [13] | activity, negative = inhibition ([14]; parasite line A) 11.1% | activity, negative = inhibition ([14]; parasite line B) 13.9% | Potency (C2A) | Potency (CP191) | Potency (CP250) | Potency (FAB9) | Potency (JCK) | Potency (SC27B)

CC(=O)N[C@H]1[C@@H](O[C@@H](C)C(=O)O)[C@H](O)[C@H](CO)O[C@@H]1O
inactive: outcome [1] | Potency [2] | activity change, negative = inhibition [3] 4.75% | outcome [4] | Potency [5] > 20.6 µM | Potency [10] > 20.6 µM | Potency [6] | outcome [7] | activity change, negative = inhibition ([8]; at 25.7 µM (top of the series)) -1.67%
4.82%: max response [8, 16]
7.96%: max response [8, 15]

Cn1c(-c2ccc3c(c2)OCO3)cc(=O)c2ccccc21
active: Potency [2] 5.01 µM
inactive: outcome [1] | activity change, negative = inhibition [3] -10.6% | outcome [4] | Potency [5] > 20.6 µM | Potency [10] > 20.6 µM | Potency [6] | activity change, negative = inhibition ([8]; at 25.7 µM (top of the series)) 2.22% | Potency [9]
-2.71%: max response [8, 16]
-4.86%: max response [8, 15]

N#Cc1cccc(-c2cncnc2-n2ccnc2)c1
active: Potency [2] 15.8 µM
16.1%: max response [8, 15]
inactive: outcome [1] | activity change, negative = inhibition [3] -7.66% [at 7.69 µM] | outcome [4] | Potency [10] > 46 µM | Potency [6] | outcome [7] | activity change, negative = inhibition ([8]; at 57.5 µM (top of the series)) 8.24% | Potency [9]
24.6%: max response [8, 16]

NCC[C@H](O)C(=O)N[C@H]1C[C@@H](N)[C@@H](O[C@H]2O[C@@H](CN)[C@@H](O)[C@@H](O)[C@@H]2O)[C@@H](O)[C@@H]1O[C@H]1O[C@@H](CO)[C@@H](O)[C@@H](N)[C@@H]1O
inactive: outcome [1] | Potency [2] | activity change, negative = inhibition [3] -4.44% | outcome [4] | Potency [10] > 20.6 µM | Potency [6] | outcome [7] | activity change, negative = inhibition ([8]; at 25.7 µM (top of the series)) -0.738%
11.5%: max response [8, 15]
11.3%: max response [8, 16]

CC(=O)OCC(=O)[C@@]1(O)[C@H](C)C[C@@H]2[C@H]3CCC4=CC(=O)C=C[C@]4(C)[C@]3(F)[C@@H](O)C[C@@]21C
inactive: outcome [1] | Potency [2] | activity change, negative = inhibition [3] -0.305% | outcome [4] | Potency [6] | outcome [7] | activity change, negative = inhibition ([8]; at 25.7 µM (top of the series)) -3.21% | outcome [11] | Potency [9] | Potency [12] | outcome [13] | activity, negative = inhibition ([14]; parasite line A) 0.4% | activity, negative = inhibition ([14]; parasite line B) -1.7% | Potency (C2A) | Potency (CP191) | Potency (CP250) | Potency (FAB9) | Potency (JCK) | Potency (SC27B)
-15.2%: max response [8, 15]
-18.5%: max response [8, 16]

CN[C@]1(C)[C@H]2CC[C@@H](C2)C1(C)C
inactive: outcome [1] | Potency [2] | activity change, negative = inhibition [3] -19.7% | outcome [4] | Potency [5] > 20.6 µM | Potency [10] > 20.6 µM | Potency [6] | outcome [7] | activity change, negative = inhibition ([8]; at 25.7 µM (top of the series)) -3.7%
-14.5%: max response [8, 16]
-12.2%: max response [8, 15]

NC(=O)N/N=C\c1ccc([N+](=O)[O-])o1
inactive: outcome [1] | activity change, negative = inhibition [3] -5.34% | outcome [4] | Potency [10] > 20.6 µM | Potency [6] | outcome [7] | activity change, negative = inhibition ([8]; at 25.7 µM (top of the series)) 0.117% | Potency [9]
active: Potency [2] 12.6 µM
-1.91%: max response [8, 16]
-2.81%: max response [8, 15]
